Only some compounds are listed: those with a hit (about 11% of all), similar ones and a draw of the others.
SW480 rereplic – inducers of DNA re-replication in SW480 colon cancer cells; SW480 DNA re-replication, Hoechst DNA content imaging, 48 h; AID 624297; Potency, µM (series often up to 46.1 µM), for the others: at the highest dose re-replication activation, usual class: activators; hit rate 1.8% among 340,000; note: potency is the fitted concentration of half-maximal effect; % of control where 0% means no effect; nearly all actives have a fitted effect of over 55% in size
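First, 250 cells per well were seeded. Next, compound or vehicle (23 nL) was pinned in, plates sat 48 hr at 37 C. Finally Hoechst was added for 40 min before fluorescence scanning.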
Gal4-VP16 FLuc – inhibits Gal4-VP16 luciferase reporter, ROR gamma counter-screen. Drosophila S2 Gal4-VP16 UAS-luciferase, luminescence, 20 h. Potency, µM (doses to about 53.6 µM), without a hit: at the highest dose activity, negative = inhibition, actives largely listed as inhibitors. hit rate 3.5% among 310,000. AID 2546;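 note: Gal4-VP16 expression switched on by copper sulfate through the metallothionein promoter; potency is the fitted concentration of half-maximal effect; % is set by controls: 0 for no effect and ±100 for the full control effect; nearly all actives have a fitted effect of over 50% in size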
IL-1B inflam inh – blocks inflammasome-driven IL-1 beta release; activity change, % at 57.5 µM; hit rate 4.7% among 360,000; THP-1 LPS/ATP IL-1B secretion, AlphaLISA, 16 h; hits give low values; in the data active = activity change below about -50%; inconclusive = mostly about -30% to -49%; note: % is set by controls: 0 for no effect and ±100 for the full control effect
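Secreted IL-1B measured by AlphaLISA bead assay after 16 h compound exposure of THP-1 cells; compounds (final up to 57.5 uM) added 1 h before LPS (250 ng/mL) and ATP (1.25 mM) stimulation; lower signal means less secretion.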
MCF10A rereplic – DNA re-replication induction in MCF 10a cells; MCF 10A DNA re-replication, Hoechst nuclear intensity, 48 h; Potency, µM (top dose mostly 46.1 µM), for inactives: at the highest dose activity, positive = re-replication, hits mostly activators; hit rate 2.9% among 350,000; AID 624296; note: potency is the fitted concentration of half-maximal effect; % of control where 0% means no effect; nearly all actives have a fitted effect of over 50% in size
RORg inh – blocks mouse ROR gamma transcriptional activity. P51450. Drosophila S2 Gal4-RORgamma UAS-luciferase reporter, 20 h. Potency, µM (series often up to 53.6 µM), inactives show at the top dose activity change, negative = inhibition, actives largely listed as inhibitors. hit rate 5.4% among 310,000; note: potency is the fitted concentration of half-maximal effect; % is set by controls: 0 for no effect and ±100 for the full control effect; nearly all actives have a fitted effect of over 60% in size
Target sequence (P51450 whole entry, looked up, the tested form may be a part): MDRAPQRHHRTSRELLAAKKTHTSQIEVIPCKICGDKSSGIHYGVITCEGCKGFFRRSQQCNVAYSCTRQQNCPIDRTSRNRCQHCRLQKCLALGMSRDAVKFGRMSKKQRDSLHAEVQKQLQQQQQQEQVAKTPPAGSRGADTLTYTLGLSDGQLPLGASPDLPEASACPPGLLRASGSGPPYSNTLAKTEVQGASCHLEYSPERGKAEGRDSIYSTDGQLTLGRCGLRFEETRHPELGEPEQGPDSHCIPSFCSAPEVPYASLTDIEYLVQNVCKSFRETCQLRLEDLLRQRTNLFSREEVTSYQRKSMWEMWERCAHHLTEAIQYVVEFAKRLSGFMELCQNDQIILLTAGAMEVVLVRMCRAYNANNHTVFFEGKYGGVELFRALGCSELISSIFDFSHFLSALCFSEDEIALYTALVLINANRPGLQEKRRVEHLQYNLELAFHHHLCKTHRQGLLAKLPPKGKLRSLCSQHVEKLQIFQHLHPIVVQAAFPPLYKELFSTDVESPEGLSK
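In this cell-based reporter format, copper sulfate (700 uM final) drives Gal4–ROR gamma fusion expression from a metallothionein promoter in Drosophila Schneider cells; compounds preincubated 1 hr, reporter read after 20 hr at ambient temperature.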
Active calls of the source: *; ? = inconclusive; / = not tested or not shown; [ ] = remark or other dose. Unless noted, calls come from the whole dose curve; as a rule, active = well fitted curve in the direction sought with a large enough effect; inconclusive = small, poorly fitted or top-dose-only effect, or another doubt; inactive = no such curve, though single readings can be large; an effect the other way counts as inactive or inconclusive.

SMILES	SW480 rereplic	Gal4-VP16 FLuc	IL-1B inflam inh	MCF10A rereplic	RORg inh
O=C(c1cccc(S(=O)(=O)NCc2ccccc2)c1)N1CCN(c2ccc(F)cc2)CC1	17.1%	/	-6.6	3.2%	/
O=C(NC(=S)N1CCCCCC1)c1cccc([N+](=O)[O-])c1	14.5%	/	16.7	7.4%	/
O=C(NNC(=O)c1ccccc1F)c1ccc(Cl)c(S(=O)(=O)N2CCOCC2)c1	-7.4%	/	0.5	-0.9%	/
O=C(NCc1ccccc1)c1cc(C2CCCN(S(=O)(=O)c3ccccc3)C2)on1 (centres undefined)	/	/	-12.7	/	/
COc1cnc(-c2ccccn2)nc1Oc1ccccc1	-12.3%	?	14.9	-16.8%	11.2µM*
CC(C)(C)c1ccc(S(=O)(=O)NC(=O)C2(C)CCN2C(=O)CC2CCCCC2)cc1 (centres undefined)	/	/	3.4	/	/
COc1ccc(C(O)C(CN2CCOCC2)c2ccccc2)cc1 (centres undefined)	3.5%	-7.5%	-7.7	3.3%	-14.3%
CCCC(=O)NC(=S)N1CCN(c2ccc([N+](=O)[O-])cc2)CC1	-3.8%	?	11.0	-0.8%	3.16µM*
COc1ccccc1/C=N/NC(=O)c1ccc(C)nc1	2.5%	-1.1%	2.1	13.2%	17.3%
CCOC(=O)C1CCCN(C(=S)Nc2ccc(Nc3ccccc3)cc2)C1 (centres undefined)	-10.3%	2.4%	-96.4*	2.0%	?
Oc1ccc(Br)cc1-c1cc(-c2ccccc2)n[nH]1	?	?	-2.0	?	1.26µM*
Clc1ccc(/C=N/Nc2nnc(-c3ncc[nH]3)c3ccccc23)cc1	22.9%	3.16µM*	22.0	9.4%	1.26µM*
O=C(NC(=O)c1ccccc1O)c1ccc2c(c1)CCO2	-57.4%	?	19.0	0.0%	5.01µM*
CC(C)C[C@H](NC(=O)c1nc[nH]c1C(=O)N1CCN(C(=O)OC(C)(C)C)CC1)C(=O)OCc1ccccc1	12.1%	?	-71.0*	?	8.91µM*
CCCCNC(=O)C(c1ccc(OCC(=O)OC)c(C(=O)OC)c1)N(CCC1=CCCCC1)C(=O)CCCCCN1C(=O)NC(c2ccc(-c3ccccc3)cc2)C(C(=O)OCc2ccccc2)=C1C (centres undefined)	/	2.1%	/	/	3.0%
CN(C)/C=C1/C=C(c2ccccc2)OC1=O	?	-15.7%	-53.3*	18.4µM*	6.2%
COc1ccc(CCc2nnc(CCC(=O)N(C)Cc3ccnc4ccccc34)o2)cc1	-10.2%	?	-27.7	-3.2%	?
Cc1nc2ccccn2c1C(=O)NNS(=O)(=O)c1ccc(C(C)(C)C)cc1	-3.0%	15.8µM*	1.9	16.6%	17.3%
Cc1ccc2nc(-c3cccc(Br)c3)c(Cc3ccccc3)n2c1	/	/	-0.6	/	/
CCC[C@@H](CN1CCC[C@H]1CN1C(N)=NC[C@H]1CC(C)C)N1C[C@@H](Cc2ccccc2)N(CCc2ccc(Cl)c(Cl)c2)C1=N	?	/	-68.5*	-33.5%	/
CCC(=O)NNc1nc2c(C)cc(C)cc2s1	-18.2%	?	-3.1	1.1%	12.6µM*
OCC1(Cc2ccccc2)CCCN(Cc2c[nH]c3ccccc23)C1 (centres undefined)	-0.5%	-7.8%	-64.9*	0.5%	0.5%
Cn1c(N2CCN(C(c3ccccc3)c3ccccc3)CC2)nc2ccccc21	?	12.6µM*	-84.1*	23.1µM*	11.2µM*
Cc1oc(C)c2c(=O)ccc3c(c12)OC(N)=C(C#N)C3c1ccccc1 (centres undefined)	-1.5%	?	-8.5	?	2.3%
CCOC(=O)c1cnc2cc(-c3ccc(C)cc3)nn2c1C	/	/	2.0	/	/
CCOC(=O)CSCC(NC(=O)OC(C)(C)C)C(=O)OCC (centres undefined)	-3.6%	?	8.4	5.7%	7.08µM*
